Tb PYK inh = qHTS of Trypanosoma Brucei Inhibitors | TbPYK enzyme, Kinase-Glo Plus ATP luminescence, 45 min | actives 0.12% (n = 410,000) | pyruvate kinase (Trypanosoma brucei), Q57TT1 | Potency, µM (titrated, usually from 76.8 µM), inactives show top-dose activity, negative = inhibition, hits mostly inhibitors; also: potency is read from the fitted curve at half-maximal effect; % is scaled to controls: 0 for no effect and ±100 for the full control effect; nearly all actives have a fitted effect of over 50% in size
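ADP (130 uM final) triggers the TbPYK reaction after compound addition; incubation is 45 min at room temperature. Kinase-Glo Plus is then added and luminescence imaged. Normalized data are fitted to concentration-effect curves.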
LmPK inh = qHTS Assay for Inhibitors of Leishmania Mexicana Pyruvate Kinase (LmPK) | AID 1721, 2009 | purified LmPK, Kinase-Glo ATP luminescence, 1 h | Potency, µM (highest dose often 57.5 µM), inactives show at the highest dose activity change, negative = inhibition, hits mostly inhibitors | actives 0.37% (n = 290,000) | Q27686; also: potency is read from the fitted curve at half-maximal effect; % is scaled to controls: 0 for no effect and ±100 for the full control effect
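Kinase-Glo luminescence read after 1 h RT reaction of 0.1 nM LmPK with 0.5 mM PEP and 0.1 mM ADP. Activity scaled between uninhibited and enzyme-free controls.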
Shiga toxin inh = A qHTS for Small Molecule Inhibitors of Shiga Toxin. Vero cells, Shiga toxin protein synthesis inhibition reporter. inhibition, % at 38.7 µM. AID 2315, 2010. actives 9.2% (n = 290,000); in the data active = inhibition mostly above about 28%, no sharp cut-off; inactive = mostly below about 43%; also: 0% is about no effect
CHX counter = Cycloheximide Counterscreen for Small Molecule Inhibitors of Shiga Toxin | actives 12% (n = 300,000) | AID 2314, 2010 | cell reporter, cycloheximide protein synthesis inhibition counterscreen | max response, %; in the data active = max response mostly above about 13%, no sharp cut-off; inactive = mostly below about 14%; also: read at 38.3 µM for the half of the compounds with a filed dose; 0% is about no effect
Giardia FBPA inh = qHTS Assay for Inhibitors of Fructose-1,6-bisphosphate Aldolase from Giardia Lamblia. A8B2U2. purified Giardia FBPA. Potency, µM (series often up to 59.6 µM), for inactives: top-dose activity, negative = inhibition, usual class: inhibitors. actives 0.71% (n = 290,000). AID 2451, 2010; also: potency is read from the fitted curve at half-maximal effect; % is scaled to controls: 0 for no effect and ±100 for the full control effect; nearly all actives have a fitted effect of over 55% in size
Target sequence (A8B2U2 whole entry, looked up): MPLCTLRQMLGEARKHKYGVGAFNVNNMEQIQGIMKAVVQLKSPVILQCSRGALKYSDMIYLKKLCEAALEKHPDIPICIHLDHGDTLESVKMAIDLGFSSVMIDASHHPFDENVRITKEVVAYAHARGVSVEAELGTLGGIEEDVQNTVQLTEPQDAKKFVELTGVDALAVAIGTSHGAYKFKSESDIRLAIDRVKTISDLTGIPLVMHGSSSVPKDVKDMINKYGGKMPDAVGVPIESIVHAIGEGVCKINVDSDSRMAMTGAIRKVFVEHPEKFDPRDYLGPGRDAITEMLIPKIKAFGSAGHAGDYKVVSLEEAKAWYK
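40 nM FBPA preincubated 10 min at RT with compound (up to 57.5 uM final), then substrate plus GAPDH/TPI/NAD/arsenate coupling and diaphorase/resazurin added. Fluorescence read after 20 min at RT, 525/598 nm.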
RE007 growth inh = qHTS Assay for Inhibitors of the HIV-1 protein Vpr; S. pombe RE007 Vpr strain, BacTiter-Glo ATP luminescence, 24 h; Potency, µM (top dose mostly 92.2 µM), for inactives: top-dose activity change, negative = less growth, usual class: inhibitors; actives 0.21% (n = 360,000); active = well fitted falling curve with a large enough effect; inconclusive = small, poorly fitted or top-dose-only effect; inactive = no such curve, though single readings can be large or run the other way; also: potency is read from the fitted curve at half-maximal effect; % is scaled to controls: 0 for no effect and ±100 for the full control effect; nearly all actives have a fitted effect of over 50% in size
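Fission yeast RE007 carrying one integrated HIV-1 vpr copy, seeded at OD 0.01 in PMG+AL medium with 23 nL pinned compound. Grown 24 h at 30 degrees; viability read by BacTiter-Glo luminescence after 5 min.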
* marks the source's active call; other numbers are inactive results; ? = inconclusive; . = not tested or not shown; + = active, no number; [ ] = remark or other dose. The entries come from a sample that favours hits as a whole. Unless noted, calls follow the shape of the dose curve; as a rule, active = well fitted curve in the direction sought with a large enough effect; inconclusive = small, poorly fitted or top-dose-only effect, or another doubt; inactive = no such curve, though single readings can be large; an effect the other way counts as inactive or inconclusive.

SMILES | Tb PYK inh | LmPK inh | Shiga toxin inh | CHX counter | Giardia FBPA inh | RE007 growth inh
C/C(=N\NC(=O)c1nn(C)cc1Br)c1cccc(NC(=O)C2CCCC2)c1 | 0% | -3% | 102* | 65* | 3% | 0%
CCc1ccc(NC(=O)CSc2ccc(-c3sc(-c4ccccc4)nc3C)nn2)cc1 | -9% | . | . | . | . | .
CCOc1ccc(C(=O)OC(C)CN2CCCCC2)cc1 (configuration not stated) | -4% | -4% | 26* | 10 | ? | -21%
CC(C)C(=O)Nc1ccc2oc(-c3cc(F)c(F)cc3Cl)nc2c1 | 4% | -6% | 23 | 2 | 4% | -8%
CC(C)Oc1ccc2c(=O)c3cc(C(=O)O)ccc3oc2c1 | . | . | . | . | 15% | .
O=C(Cn1cc(C(F)(F)F)ccc1=O)NCC1CCCO1 (configuration not stated) | 0% | . | . | . | . | 12%
CC(C)=NOC[C@@H](O)[C@@H]1O[C@@H]2OC(C)(C)O[C@@H]2[C@H]1O | . | . | . | . | 1%[12.9 µM] | .
Cc1ccc(C(=O)N(C)c2nnc(-c3ccncc3)s2)cc1 | 1% | 0% | 58* | 15* | 4% | -3%
CCOCC(=O)Nc1c(C(=O)Nc2ccc3c(c2)OCCO3)oc2ccccc12 | 2% | 0% | 126* | 37* | -25% | 9%
CCN(CC)CCCNC(=O)c1c(C)oc2ncnc(N3CCOCC3)c12 | -1% | . | . | . | . | .
CCC(=O)Nc1cccc(NC(=S)NC(=O)c2ccccc2Cl)c1 | 2% | 0% | 37 | 25* | -6% | 7%
CCOc1ccccc1NC(=O)c1c(NC(=O)Cc2ccc(OC)cc2)sc2c1CCC2 | 0% | . | . | . | . | .
CC(=O)Nc1cccc(NC(=O)Nc2ccc(F)cc2F)c1 | 9% | 1% | 31 | 10 | -12% | -23%
O=C(CSc1nc2cc([N+](=O)[O-])ccc2n1-c1ccccc1)NCc1ccc2c(c1)OCO2 | 4% | 7% | 18 | -1 | 7.9µM* | -8%
C/C(=N\Nc1cccc2cccnc12)c1ccccn1 | -11% | -28% | 30 | 32 | -7% | ?
Cc1nc(SCC(=O)c2cccc([N+](=O)[O-])c2)n[nH]1 | ? | 1% | 12 | 12 | ? | 0%
Clc1ccc(-c2nc(CSc3ccccn3)cs2)cc1 | 4% | . | . | . | . | -22%
COc1cccc2c1OCC/C2=N\NC(=O)COc1ccc(C)cc1 | -10% | 1% | 24* | 16 | 0% | 0%
COc1ccc(OCC(=O)Nc2nccs2)cc1 | -25% | 25µM* | 6 | 12 | 1% | -6%
CCCCCc1ccc(-c2ccc(/C=C/C(N)=O)cc2)nc1 | -1% | 1% | 67* | 56* | 2% | -4%
COc1ccc2c(c1)c1c(c(=O)n(-c3ccc(F)c(Cl)c3)c(=O)n1CC(N)=O)n2C | -5% | . | . | . | . | .
CCN(CC)C(=O)c1sc2nc(-c3ccc(OC)cc3)cn2c1C | -23% | -15% | 77* | 38* | 3% | -1%
CC(=O)N1CCN(c2ccc(NC(=O)c3cccc(F)c3)cc2)CC1 | -1% | . | . | . | . | 9%
Oc1ccc(/C=C/c2cc(O)cc(O)c2)cc1 | -24% | ? | 20* | 26* | 2% | -1%[18.4 µM]
O=C(/C=C/Nc1ccc(F)c(F)c1)c1ccc(Br)cc1 | -2% | -12% | 93* | 57* | -4% | 27%
SMILES | Tb PYK inh | LmPK inh | Shiga toxin inh | CHX counter | Giardia FBPA inh | RE007 growth inh
COc1cccc(N2C(=O)CSC23C(=O)N(CC(=O)NCc2ccc(C)cc2)c2ccccc23)c1 (configuration not stated) | -8% | . | . | . | . | .
COc1ccc(-c2nn(-c3ccccc3)cc2/C=N/Nc2ccccn2)cc1 | . | -1% | -12 | -3 | 6% | .
COc1ccnc(NCc2ccc(Cl)cc2)c1C#N | 2% | 1% | 56* | 27* | 2% | 3%
O=C(Cn1c(=O)n(Cc2ccc3c(c2)OCO3)c(=O)c2ccccc21)Nc1cccc(Cl)c1 | -1% | . | . | . | . | .
COC(=O)c1ccc(/C=C/C(=O)c2ccc(OC)cc2)cc1 | -4% | 0% | 54 | 25* | -2% | -14%
CSc1nc2ccc(NC(=O)c3cccs3)cc2s1 | -1% | . | . | . | . | -3%
CCCC(=O)Nc1nc(C)c(-c2csc(Nc3ccccc3C)n2)s1 | -11% | -9% | -14 | 8 | -16% | 14%
Cc1cccc(CC(C)NC(=O)c2oc3c(F)cccc3c2C)n1 (configuration not stated) | 0% | -1% | 29* | 15* | -5% | -20%
Cc1ccc(OCC(=O)N/N=C\c2cccn2C)c([N+](=O)[O-])c1 | -5% | 7% | 42* | 32* | 4% | -1%
S=C(NCCc1cccc(Cl)c1)NCc1ccccc1 | . | 0% | 33 | 25* | . | .
CCC(=O)Nc1cccc(-c2cn3ccsc3n2)c1 | -7% | 0% | 43 | 17 | 2% | -1%
CCOc1ccc(S(=O)(=O)Nc2cnc3ccccc3c2)cc1 | 2% | 3% | 2 | -2 | 0% | -5%
CCCn1c2ccccc2c2cnn(CC(=O)Nc3cc(C)c(Cl)cc3OC)c(=O)c21 | 7% | . | . | . | . | .
O=C(N/N=C/c1ccco1)c1cc2ccccc2o1 | 1% | 1% | 59* | 42* | 0% | -6%
Clc1ccccc1/C=C/c1ccnc2ccccc12 | 7% | 3% | 63* | 46* | 6% | ?
CN(c1ccccc1)S(=O)(=O)c1ccc(Cl)c(C(=O)Nc2nc3ccccc3[nH]2)c1 | -13% | 1% | -3 | -1 | 21% | 15%
O=C(Nc1cccc(-c2cnc3ccccc3n2)c1)c1cccc(NC(=O)c2ccco2)c1 | 0% | 4% | 46* | 43* | 7% | -3%
COc1ccc(-c2ccoc2)cc1C1C2C=CCC(C)C2C(=O)N1Cc1ccccc1 (configuration not stated) | . | . | -2 | 6 | -2% | .
CCOC(=O)c1c(NCCN(C)C)c2ccccc2[nH]c1=O | 1% | 0% | -9 | -1 | 1% | 1%
CCN1/C(=C\C=C2\C(=O)N(c3ccccc3)C(=S)N2C)Sc2ccccc21 | -32% | 0%[11.5 µM] | -11 | -2 | -18% | -1%

Assay outcomes from PubChem BioAssay.
